One test has as its system C33A. The experiment in a line: Primary qHTS to identify gynecologic anti-cancer compounds using libraries of approved drugs and bioactive compounds (AID 1345084). For activity change, negative = cytotoxicity: % is set by controls: 0 for no effect and ±100 for the full control effect. Note: nearly all actives have a fitted effect of over 55% in size. As to conditions: Gynecologic cancer cell panel viability, ATPlite luminescence, 48 h; series mostly up to 57.5 µM. The method in brief: (§1)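 Luminescence from the ATPlite ATP-monitoring reagent indicates viable cell number; lower signal means cytotoxicity. Cells received compound 16 h after seeding and were exposed for 48 h across five concentrations.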
Background: qHTS replaces the single test concentration by a dilution series.

The test system of a further test is CAOV3. Described as above. As to conditions: Gynecologic cancer cell panel viability, ATPlite luminescence, 48 h; series mostly up to 57.5 µM. The essentials: as §1
The next test deals with Es-2. The description is as above. As to conditions: Gynecologic cancer cell panel viability, ATPlite luminescence, 48 h; series mostly up to 57.5 µM. The method in brief:
as §1
A general note: Cellular ATP, detected with luciferase, serves as a proxy for viable cell number.

The next test has as its system Hek293T. Described as above. Conditions: Gynecologic cancer cell panel viability, ATPlite luminescence, 48 h, control line for the selectivity index; series mostly up to 57.5 µM. The essentials:
as §1

In the next test the test system is SKOV3. The description is as above. Conditions: Gynecologic cancer cell panel viability, ATPlite luminescence, 48 h; series mostly up to 57.5 µM. The method in brief:
as §1

The subject of a further test is Tov-21-G. Described as above. As to conditions: Gynecologic cancer cell panel viability, ATPlite luminescence, 48 h; series mostly up to 57.5 µM. The method in brief: as §1
The next test has as its system Tov112D. The test is described as above. As to conditions: Gynecologic cancer cell panel viability, ATPlite luminescence, 48 h; series mostly up to 57.5 µM. The essentials: as §1
The nature of test [1]: qHTS assay to identify inhibitors of the type 1 interferon - major histocompatibility complex class I in skeletal muscle: Counter screen cell viability and HiBit confirmation (AID 1347412). Note: nearly all actives have a fitted effect of over 60% in size. As to conditions: iHSKM muscle cells + IFN-b, HiBiT or CellTiter-Glo, 24 h; HiBiT. The method in brief:
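After 24 h with human IFN-beta (4 ng/ml) and compound titrations (top 46 uM final, 1:3, 12 points), HLA-B HiBit myoblasts were lysed for either Nano-Glo HiBiT luminescence or CellTiter Glo viability on paired plates.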

In a further test the test system is CASKI. Put plainly: Primary qHTS to identify gynecologic anti-cancer compounds using libraries of approved drugs and bioactive compounds (AID 1345084). For activity change, negative = cytotoxicity: % is set by controls: 0 for no effect and ±100 for the full control effect. Note: nearly all actives have a fitted effect of over 55% in size. As to conditions: Gynecologic cancer cell panel viability, ATPlite luminescence, 48 h; series mostly up to 57.5 µM. The method in brief: as §1
For another test, the system named is HeLa. The test is described as above. Conditions: Gynecologic cancer cell panel viability, ATPlite luminescence, 48 h; series mostly up to 57.5 µM. The essentials:
as §1

The next test deals with JEG-3. The test is described as above. Conditions: Gynecologic cancer cell panel viability, ATPlite luminescence, 48 h; series mostly up to 57.5 µM. The method in brief:
as §1

Another test relates to OV90. Described as above. As to conditions: Gynecologic cancer cell panel viability, ATPlite luminescence, 48 h; series mostly up to 57.5 µM. The method in brief:
as §1

The next test relates to PA-1. The description is as above. Conditions: Gynecologic cancer cell panel viability, ATPlite luminescence, 48 h; series mostly up to 57.5 µM. The method in brief: as §1

Molecules are shown by their SMILES. Results filed as inconclusive are left out. A number with no mark means an inactive call. Activity calls are given as the source filed them. Calls come from the whole dose curve; as a rule, active = well fitted curve in the direction sought with a large enough effect; inconclusive = small, poorly fitted or top-dose-only effect, or another doubt; inactive = no such curve, though single readings can be large; an effect the other way counts as inactive or inconclusive.
Potency is the fitted concentration of half-maximal effect.

With `CC1=C(CO)C(=O)O[C@@H]([C@@H](C)[C@H]2CC[C@H]3[C@@H]4C[C@H]5O[C@]56[C@@H](O)C=CC(=O)[C@]6(C)[C@H]4CC[C@]23C)C1`, the Potency was 4.47 µM (active) with C33A; 8.91 µM (active) in the test on CAOV3; 11.2 µM (active) with Es-2; 11.2 µM (active) in the test on Hek293T; 8.91 µM (active) with SKOV3; 7.08 µM (active) with Tov-21-G. Besides, the values for the Potency (in the test with Tov112D; in test [1]) were 10 µM (active) and 0.883 µM (active), respectively.

For `COC(=O)C1=CO[C@@H](O[C@@H]2O[C@H](CO)[C@@H](O)[C@H](O)[C@H]2O)[C@@H]2C(CO)=CC[C@]12O`, the Potency entry in the test with C33A, in the test on CASKI, in the test with Es-2, with HeLa, in the test with Hek293T and with JEG-3 was “inactive” throughout. Further, the Potency entry with OV90, with PA-1, in the test on SKOV3, with Tov-21-G and in the test with Tov112D was “inactive” throughout.

Consider `CC(=O)OC12COC1CC(O)C1(C)C(=O)C(O)C3=C(C)C(OC(=O)C(O)C(NC(=O)OC(C)(C)C)c4ccccc4)CC(O)(C(OC(=O)c4ccccc4)C21)C3(C)C` (centres undefined), for which the Potency result with C33A, in the test on CAOV3, in the test on JEG-3, with OV90, in the test on SKOV3 and with Tov112D was “inactive” throughout.

With `CC1(C)CC(NC(=O)C(=O)Nc2ccc(Br)cc2)CC(C)(C)N1`, the Potency result with C33A, in the test on CAOV3, with JEG-3 and in the test with OV90 was “inactive” each time. In addition, the Potency in the test on HeLa is 14.1 µM (active).

Consider `C[C@@H]1CC[C@]2(C(=O)OC3OC(CO)C(O)C(O)C3O)CC[C@]3(C)C(=CCC4[C@@]5(C)CC[C@H](O)[C@](C)(C(=O)O)C5CC[C@]43C)C2[C@]1(C)O` (some centres undefined), for which the Potency result with C33A, in the test with CASKI, with Es-2, in the test on HeLa, with Hek293T and with JEG-3 was “inactive” each time. For the same compound, the Potency result with OV90, in the test on PA-1, with SKOV3, in the test with Tov-21-G and with Tov112D was “inactive” each time.

On to `CC12CCC(=O)C=C1C(O)CC1C2C(O)CC2(C)C1CC[C@]2(O)C(=O)CO` (some centres undefined), for which the activity change, negative = cytotoxicity with C33A is 4.59% [at 11.6 µM]; in the test on CASKI it was -0.604% [at 11.6 µM]; in the test with Es-2, 1.39% [at 11.6 µM]; in the test with HeLa, 6.62% [at 11.6 µM]; in the test with Hek293T, 5.48% [at 11.6 µM]; in the test with JEG-3, 6.5% [at 11.6 µM]. In addition, the activity change, negative = cytotoxicity was 9.39% [at 11.6 µM] in the test on OV90; -1.22% [at 11.6 µM] in the test on PA-1; -0.607% [at 11.6 µM] in the test with SKOV3; -3.93% [at 11.6 µM] in the test with Tov-21-G; 12.3% [at 11.6 µM] with Tov112D.

`CCO[C@@H]1OC(=O)C[C@@H]1NC(=O)[C@@H]1CCCN1C(=O)[C@@H](NC(=O)c1ccc(N)c(Cl)c1)C(C)(C)C`: the Potency entry in the test with C33A, with CASKI, in the test on Es-2, with HeLa, in the test on Hek293T and with JEG-3 was “inactive” in each case. For the same compound, the Potency result in the test on OV90, in the test with PA-1, in the test on SKOV3, with Tov-21-G and with Tov112D was “inactive” each time.

Consider `COC(C(=O)N1Cc2[nH]nc(NC(=O)c3ccc(N4CCN(C)CC4)cc3)c2C1)c1ccccc1` (centres undefined), for which the Potency result in the test on C33A, with Es-2 and in the test with JEG-3 was “inactive” throughout. The Potency is 1.41 µM (active) with CAOV3, 7.94 µM (active) in the test on PA-1, 17.8 µM (active) in the test on SKOV3 and 12.6 µM (active) in the test with Tov-21-G.

For the compound `Cc1cccc(-c2[nH]c(Cc3cccc(C(N)=O)c3)nc2-c2ccc3nccnc3c2)n1`, the Potency entry in the test with C33A, in the test on CASKI, in the test on Es-2, in the test on HeLa, in the test on Hek293T and in the test on JEG-3 was “inactive” in each case. In addition, the Potency result with OV90, in the test on PA-1, in the test on SKOV3, with Tov-21-G and in the test on Tov112D was “inactive” in each case.

Turning to `COc1cc([C@H]2c3cc(O)c(OC)cc3C[C@@H](CO[C@@H]3O[C@H](CO)[C@@H](O)[C@H](O)[C@H]3O)[C@@H]2CO)ccc1O`, the Potency entry with C33A, in the test with CASKI, in the test with Es-2, in the test with HeLa, in the test on Hek293T and in the test with JEG-3 was “inactive” each time. For the same compound, the Potency entry with OV90, in the test with PA-1, in the test with SKOV3, in the test on Tov-21-G and with Tov112D was “inactive” throughout.

With `CC(C)=CCC[C@](C)(O)[C@H]1CC[C@]2(C)[C@@H]1[C@H](O)CC1[C@@]3(C)CC[C@H](O)C(C)(C)[C@@H]3[C@@H](O[C@@H]3O[C@H](CO)[C@@H](O)[C@H](O)[C@H]3O[C@@H]3O[C@H](CO)[C@@H](O)[C@H](O)[C@H]3O)C[C@]12C` (some centres undefined), the Potency result in the test on C33A, in the test on CASKI, in the test on Es-2, in the test with HeLa, with Hek293T and with JEG-3 was “inactive” each time. Also, the Potency result in the test on OV90, with PA-1, in the test with SKOV3, in the test on Tov-21-G and in the test with Tov112D was “inactive” throughout.

With `NC(=O)[C@H]1CCS[C@@H]2C[C@]3(CCCN3C(=O)Cc3ccc(NC(=O)COc4ccc(Cl)cc4Cl)cc3)C(=O)N12`, the Potency entry in the test with C33A, with CAOV3, with Es-2 and in the test with OV90 was “inactive” throughout. For the same compound, the Potency was 31.6 µM (active) in the test on HeLa and 15.8 µM (active) in the test on PA-1.

Consider `Cc1ccc(NC(=O)c2ccc(CN3CC[C@H](N(C)C)C3)c(C(F)(F)F)c2)cc1Nc1nccc(-c2cncnc2)n1`, for which the Potency entry with C33A, with CAOV3, with HeLa, with Hek293T, in the test with JEG-3 and in the test with SKOV3 was “inactive” each time. In addition, the Potency entry in the test with Tov-21-G and in the test with Tov112D was “inactive” throughout. Moreover, the Potency in the test on OV90 was 5.01 µM (active).

Consider `COc1cc(NC(=O)Nc2cccc(CNC(=O)O[C@H]3CCOC3)c2)ccc1-c1cnco1`, for which the Potency entry in the test with C33A, in the test with CAOV3, in the test with JEG-3 and in the test on Tov112D was “inactive” each time. In addition, the Potency was 1.41 µM (active) with PA-1 and 8.91 µM (active) in the test on Tov-21-G.

For the compound `C=C1C[C@]23C[C@H]1CC[C@H]2[C@@]12CC[C@H](O)[C@@](C)(C(=O)O1)[C@H]2[C@@H]3C(=O)O`, the Potency result in the test on C33A, with CASKI, with Es-2, in the test with HeLa, with Hek293T and with JEG-3 was “inactive” each time. In addition, the Potency entry with OV90, with PA-1, in the test with SKOV3, in the test with Tov-21-G and in the test on Tov112D was “inactive” in each case.

`CN(C)C/C=C/C(=O)Nc1cc2c(Nc3ccc(F)c(Cl)c3)ncnc2cc1OC1CCOC1` (centres undefined): the Potency was 20 µM (active) in the test with C33A, 10 µM (active) in the test with CAOV3 and 5.62 µM (active) in the test on Tov-21-G. The Potency entry in the test with JEG-3 is “inactive”.

These data come from PubChem BioAssay (NCATS).
